Source: PubChem BioAssay AID1159580 (chemical genetic matrix, 2015)
Screen size: about 5,500 compounds; about 2,000 (36%) were called active. Inconclusive results (about 18%) are left out. Rule as the data show it: active = normalized growth mostly below about 0.91 (no sharp cut-off); inconclusive = no clear call, values can overlap the other calls; inactive = mostly above about 0.92. The list shows a part of the results.

Assay: chemical genetic growth profiling, strain panel (AID 1159580);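 also: tested at 20 µM; growth read once vehicle control cultures reached saturation at 30 °C; 1 = growth at the plate median or of vehicle wells; lower values mean less growth of the strain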
Settings: growth OD
[1] = S. cerevisiae deletion strains, locus YDL101C, strain DUN1, stronger effect = lower value
[2] = S. cerevisiae deletion strains, locus YHR030C, strain SLT2, stronger effect = lower value

Measured: normalized growth

CC(=O)c1sc(SCc2ccc(Cl)cc2)c2c1CC(C)(C)CC2=O
inactive: S. cerevisiae deletion strains, locus YAL013W, strain DEP1, stronger effect = lower value 0.97 | S. cerevisiae deletion strains, locus YBR229C, strain ROT2, stronger effect = lower value 1.06 | [1] 1.01 | S. cerevisiae deletion strains, locus YDL134C, strain PPH21, stronger effect = lower value 0.976 | S. cerevisiae deletion strains, locus YDR150W, strain NUM1, stronger effect = lower value 0.954 | S. cerevisiae deletion strains, locus YEL061C, strain CIN8, stronger effect = lower value 1.07 | S. cerevisiae deletion strains, locus YGR078C, strain PAC10, stronger effect = lower value 1 | [2] 0.793 | S. cerevisiae deletion strains, locus YHR087W, strain rtc3, stronger effect = lower value 1 | S. cerevisiae deletion strains, locus YJR043C, strain POL32, stronger effect = lower value 0.987 | S. cerevisiae deletion strains, locus YJR075W, strain HOC1, stronger effect = lower value 1.05 | S. cerevisiae deletion strains, locus YKL190W, strain CNB1, stronger effect = lower value 0.966 | S. cerevisiae deletion strains, locus YLR039C, strain RIC1, stronger effect = lower value 0.938 | S. cerevisiae deletion strains, locus YLR058C, strain SHM2 (second series), stronger effect = lower value 1.01 | S. cerevisiae deletion strains, locus YLR085C, strain ARP6, stronger effect = lower value 1.02 | S. cerevisiae deletion strains, locus YLR262C, strain YPT6, stronger effect = lower value 0.941 | S. cerevisiae deletion strains, locus YML094W, strain GIM5, stronger effect = lower value 1.01 | S. cerevisiae deletion strains, locus YMR219W, strain ESC1, stronger effect = lower value 1.03 | S. cerevisiae deletion strains, locus YMR263W, strain SAP30, stronger effect = lower value 0.936 | S. cerevisiae deletion strains, locus YMR307W, strain GAS1, stronger effect = lower value 1.03 | S. cerevisiae deletion strains, locus YNL128W, strain TEP1, stronger effect = lower value 0.981 | S. cerevisiae deletion strains, locus YNL153C, strain GIM3, stronger effect = lower value 0.971 | S. cerevisiae deletion strains, locus YNL298W, strain CLA4 (second series), stronger effect = lower value 0.952 | S. cerevisiae deletion strains, locus YNL322C, strain KRE1, stronger effect = lower value 0.993 | S. cerevisiae deletion strains, locus YNR030W, strain Alg12, stronger effect = lower value 0.941 | S. cerevisiae deletion strains, locus YPL055C, strain LGE1, stronger effect = lower value 1.12 | S. cerevisiae deletion strains, locus YPL241C, strain CIN2, stronger effect = lower value 0.907 | S. cerevisiae deletion strains, locus YPR135W, strain CTF4, stronger effect = lower value 0.819 | S. cerevisiae strains, strain wild type, stronger effect = lower value 0.955

CC(=O)c1sc(SCCS(=O)(=O)c2ccc(C)cc2)c2c1CC(C)(C)CC2=O
active: S. cerevisiae deletion strains, locus YDR477W, strain SNF1, stronger effect = lower value 0.643 | S. cerevisiae deletion strains, locus YER133W, strain GLC7, stronger effect = lower value 0.267 | S. cerevisiae deletion strains, locus YGR040W, strain KSS1, stronger effect = lower value 0.675 | [2] 0.498 | S. cerevisiae deletion strains, locus YKL203C, strain TOR2, stronger effect = lower value 0.635 | S. cerevisiae deletion strains, locus YOR119C, strain RIO1, stronger effect = lower value 0.653 | S. cerevisiae deletion strains, locus YPL153C, strain RAD53, stronger effect = lower value 0.622 | S. cerevisiae deletion strains, locus YPL204W, strain HRR25, stronger effect = lower value 0.653
inactive: S. cerevisiae deletion strains, locus YAR019C, strain CDC15, stronger effect = lower value 0.984 | S. cerevisiae deletion strains, locus YBL105C, strain PKC1, stronger effect = lower value 1.01 | S. cerevisiae deletion strains, locus YBR135W, strain CKS1, stronger effect = lower value 0.984 | S. cerevisiae deletion strains, locus YBR136W, strain MEC1, stronger effect = lower value 0.98 | S. cerevisiae deletion strains, locus YBR160W, strain CDC28, stronger effect = lower value 0.98 | S. cerevisiae deletion strains, locus YDL017W, strain CDC7, stronger effect = lower value 0.992 | S. cerevisiae deletion strains, locus YDL028C, strain MPS1, stronger effect = lower value 0.98 | [1] 0.969 | S. cerevisiae deletion strains, locus YDL108W, strain KIN28, stronger effect = lower value 0.97 | S. cerevisiae deletion strains, locus YDL132W, strain cdc53, stronger effect = lower value 0.978 | S. cerevisiae deletion strains, locus YDL214C, strain PRR2, stronger effect = lower value 0.926 | S. cerevisiae deletion strains, locus YDR052C, strain DBF4, stronger effect = lower value 0.935 | S. cerevisiae deletion strains, locus YDR054C, strain cdc34, stronger effect = lower value 1.01 | S. cerevisiae deletion strains, locus YDR226W, strain ADK1, stronger effect = lower value 0.962 | S. cerevisiae deletion strains, locus YER123W, strain YCK3, stronger effect = lower value 0.914 | S. cerevisiae deletion strains, locus YFL009W, strain cdc4, stronger effect = lower value 0.973 | S. cerevisiae deletion strains, locus YFL029C, strain CAK1, stronger effect = lower value 0.986 | S. cerevisiae deletion strains, locus YFR003C, strain YPI1, stronger effect = lower value 0.97 | S. cerevisiae deletion strains, locus YFR019W, strain FAB1, stronger effect = lower value 0.932 | S. cerevisiae deletion strains, locus YFR028C, strain CDC14, stronger effect = lower value 0.97 | S. cerevisiae deletion strains, locus YGR052W, strain FMP48, stronger effect = lower value 0.947 | S. cerevisiae deletion strains, locus YGR092W, strain DBF2, stronger effect = lower value 0.963 | S. cerevisiae deletion strains, locus YHR079C, strain IRE1, stronger effect = lower value 1.08 | S. cerevisiae deletion strains, locus YHR082C, strain KSP1, stronger effect = lower value 0.987 | S. cerevisiae deletion strains, locus YHR205W, strain SCH9, stronger effect = lower value 0.958 | S. cerevisiae deletion strains, locus YIL147C, strain SLN1, stronger effect = lower value 0.979 | S. cerevisiae deletion strains, locus YJL095W, strain BCK1, stronger effect = lower value 0.589 | S. cerevisiae deletion strains, locus YJL128C, strain PBS2, stronger effect = lower value 0.982 | S. cerevisiae deletion strains, locus YJL157C, strain FAR1, stronger effect = lower value 0.943 | S. cerevisiae deletion strains, locus YJR016C, strain ILV3, stronger effect = lower value 0.985 | S. cerevisiae deletion strains, locus YJR066W, strain TOR1 (second series), stronger effect = lower value 0.82 | S. cerevisiae deletion strains, locus YJR066W, strain TOR1, stronger effect = lower value 0.995 | S. cerevisiae deletion strains, locus YKL048C, strain ELM1, stronger effect = lower value 0.859 | S. cerevisiae deletion strains, locus YKL067W, strain YNK1, stronger effect = lower value 0.936 | S. cerevisiae deletion strains, locus YKL101W, strain HSL1, stronger effect = lower value 0.926 | S. cerevisiae deletion strains, locus YKL193C, strain SDS22, stronger effect = lower value 0.98 | S. cerevisiae deletion strains, locus YLR113W, strain HOG1, stronger effect = lower value 0.912 | S. cerevisiae deletion strains, locus YLR133W, strain CKI1, stronger effect = lower value 0.931 | S. cerevisiae deletion strains, locus YLR403W, strain SFP1, stronger effect = lower value 0.828 | S. cerevisiae deletion strains, locus YML070W, strain DAK1, stronger effect = lower value 0.948 | S. cerevisiae deletion strains, locus YMR001C, strain CDC5, stronger effect = lower value 0.983 | S. cerevisiae deletion strains, locus YMR205C, strain PFK2 (second series), stronger effect = lower value 0.923 | S. cerevisiae deletion strains, locus YMR277W, strain FCP1, stronger effect = lower value 0.964 | S. cerevisiae deletion strains, locus YNL006W, strain LST8, stronger effect = lower value 0.967 | S. cerevisiae deletion strains, locus YNL020C, strain ARK1, stronger effect = lower value 0.935 | S. cerevisiae deletion strains, locus YNL161W, strain CBK1, stronger effect = lower value 0.973 | S. cerevisiae deletion strains, locus YNL183C, strain NPR1, stronger effect = lower value 0.962 | S. cerevisiae deletion strains, locus YNL207W, strain RIO2, stronger effect = lower value 1 | S. cerevisiae deletion strains, locus YNL222W, strain SSU72, stronger effect = lower value 0.967 | S. cerevisiae deletion strains, locus YNL307C, strain MCK1 (second series), stronger effect = lower value 0.913 | S. cerevisiae deletion strains, locus YOL078W, strain AVO1, stronger effect = lower value 0.972 | S. cerevisiae deletion strains, locus YOL136C, strain PFK27, stronger effect = lower value 0.896 | S. cerevisiae deletion strains, locus YOR061W, strain CKA2, stronger effect = lower value 0.941 | S. cerevisiae deletion strains, locus YOR231W, strain MKK1, stronger effect = lower value 0.94 | S. cerevisiae deletion strains, locus YOR329C, strain SCD5, stronger effect = lower value 0.979 | S. cerevisiae deletion strains, locus YPL031C, strain PHO85, stronger effect = lower value 0.818 | S. cerevisiae deletion strains, locus YPL209C, strain IPL1, stronger effect = lower value 0.986 | S. cerevisiae deletion strains, locus YPL256C, strain CLN2, stronger effect = lower value 0.956 | S. cerevisiae deletion strains, locus YPR025C, strain CCL1, stronger effect = lower value 0.975 | S. cerevisiae deletion strains, locus YPR106W, strain ISR1, stronger effect = lower value 0.978 | S. cerevisiae deletion strains, locus YPR111W, strain DBF20, stronger effect = lower value 0.963 | S. cerevisiae deletion strains, strain NNK1, stronger effect = lower value 0.991 | S. cerevisiae deletion strains, strain TSCII, stronger effect = lower value 0.967
